FLuc modulator = qHTS profiling assay for firefly luciferase inhibitor/activator using purifed enzyme and Km concentrations of substrates (counterscreen for miR-21 project); actives 6.9% (n = 360,000); AID 588342, 2011; Luciferin 4-monooxygenase (Photinus pyralis), P08659; purified FLuc, Km substrates, luminescence inhibition; Potency, µM (top dose mostly 57.5 µM), without a hit: top-dose activity change, negative = inhibition, usual class: inhibitors;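 further: plate controls were vehicle for no effect and reference inhibitor for full effect; nearly all actives have a fitted effect of over 55% in size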
Target sequence (P08659 whole entry, looked up): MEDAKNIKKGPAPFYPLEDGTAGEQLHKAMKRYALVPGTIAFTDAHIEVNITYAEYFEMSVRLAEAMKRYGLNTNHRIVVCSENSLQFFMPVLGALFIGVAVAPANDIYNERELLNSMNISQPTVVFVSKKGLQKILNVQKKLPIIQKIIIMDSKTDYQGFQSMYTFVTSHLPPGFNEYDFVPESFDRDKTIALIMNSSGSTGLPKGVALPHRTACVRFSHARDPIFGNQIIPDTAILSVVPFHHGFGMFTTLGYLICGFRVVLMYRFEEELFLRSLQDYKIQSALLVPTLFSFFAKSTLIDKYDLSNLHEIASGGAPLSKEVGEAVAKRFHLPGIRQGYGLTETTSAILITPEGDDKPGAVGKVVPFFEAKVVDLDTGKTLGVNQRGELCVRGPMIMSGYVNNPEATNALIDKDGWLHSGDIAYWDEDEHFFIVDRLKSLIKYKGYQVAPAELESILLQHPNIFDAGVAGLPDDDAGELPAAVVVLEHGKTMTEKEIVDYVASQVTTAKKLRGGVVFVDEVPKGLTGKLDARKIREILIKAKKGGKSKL
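Purified P. pyralis luciferase, 10 nM final, with Km-level 10 uM D-luciferin and 10 uM ATP in 50 mM Tris acetate pH 7.5, 10 mM Mg acetate, 0.01% Tween-20, 0.05% BSA; 6-point qHTS titration about 60 µM downward; luminescence read.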
ELG1 genotox = qHTS screen for small molecules that induce genotoxicity in human embryonic kidney (HEK293T) cells expressing luciferase-tagged ELG1; Potency, µM (series often up to 46 µM), for inactives: top-dose activity change, positive = activation, most hits filed as activators; actives 1.3% (n = 330,000); HEK293T ELG1-luciferase reporter, luminescence, 16 h; further: % of control where 0% means no effect; nearly all actives have a fitted effect of over 60% in size
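Genotoxic stress is detected as increased luminescence from luciferase-tagged ELG1 in HEK293T cells, measured with ONE-Glo after a 16 hr treatment at 37 °C.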
ELG1 repair inh = qHTS screen for small molecules that inhibit ELG1-dependent DNA repair in human embryonic kidney (HEK293T) cells expressing luciferase-tagged ELG1; HEK293T ELG1-luciferase reporter, luminescence, 16 h; DNA damage induced by 5-fluorouridine; Potency, µM (highest dose often 46.1 µM), inactives show at the highest dose activity change, negative = inhibition, actives largely listed as inhibitors; actives 2.3% (n = 330,000); AID 504467, 2011; further: on the % scale 0 is the no-effect control and ±100 the full control effect; nearly all actives have a fitted effect of over 55% in size
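Overnight (16 hr) co-exposure of 2,000 cells/well to 5-fluorouridine and compound at 37 °C preceded detection. Luciferase was quantified via ONE-Glo luminescence; loss of signal denotes inhibition.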
Rab9 promoter act = qHTS Assay for Rab9 Promoter Activators; Huh7 Rab9 promoter-luciferase reporter, luminescence, 24 h; actives 2.8% (n = 320,000); Potency, µM (highest dose often 9.22 µM), for the others: at the highest dose activation, negative = inhibition, usual class: activators; AID 485297, 2010; further: % of control where 0% means no effect; nearly all actives have a fitted effect of over 60% in size
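Cell-based reporter: Huh7 stable for Rab9 promoter-driven luciferase, plated in reduced-serum medium with 10% FBS at 1500 cells/well, compound-treated 24 h at 37 °C, luminescence read after 10 min reagent.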
NPC1 promoter act = qHTS Assay for NPC1 Promoter Activators; actives 2.4% (n = 320,000); Huh7 NPC1 promoter luciferase reporter, 24 h; Potency, µM (top dose mostly 9.22 µM), inactives show top-dose activation, actives largely listed as activators; further: % of control where 0% means no effect; nearly all actives have a fitted effect of over 60% in size
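Stable NPC1-promoter luciferase Huh7 line; cpd (DMSO) 24 h, 37 °C, 5% CO2; Amplite luciferase reagent 10 min RT; luminescence readout. qHTS format.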
SMN2 splice enh = qHTS Assay for Enhancers of SMN2 Splice Variant Expression | HEK293 SMN2-luciferase splicing reporter, luminescence, 30-36 h | Potency, µM (titrated, usually from 46.1 µM), inactives show at the top dose activity change, positive = activation, most hits filed as activators | actives 2.8% (n = 210,000); further: % of control where 0% means no effect; nearly all actives have a fitted effect of over 55% in size
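qHTS luciferase splicing reporter: luminescence rises when SMN2 exon 7 is included in transfected HEK293 cells. Compound exposure lasted 30-36 h at 37C, with 4.5 mM final sodium butyrate as control, followed by a ONE-Glo read.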
Starred values were filed as active, the others as inactive. This is a sample that favours compounds with a hit; in the whole collection about 9.4% have one here. The call rests on the fitted dose curve; in most records, active means well fitted curve in the direction sought with a large enough effect; inconclusive means small, poorly fitted or top-dose-only effect, or another doubt; inactive means no such curve, though single readings can be large; an effect the other way counts as inactive or inconclusive. Potency means the concentration at half of the fitted maximal effect.

For CCOC(=O)c1ccc(NC(=O)Nc2ccc3c(c2)OCCO3)cc1 the results were FLuc modulator 19µM*, ELG1 genotox -3%, ELG1 repair inh -20%, Rab9 promoter act -4%, NPC1 promoter act -1% and SMN2 splice enh -11%.
`Cc1ccc(-c2cc(C(=O)NN3CCOCC3)c3cc(Br)ccc3n2)o1` gave FLuc modulator inconclusive, ELG1 genotox -6%, ELG1 repair inh inconclusive, Rab9 promoter act -5%, NPC1 promoter act -4% and SMN2 splice enh 10%.
CCOc1ccc(OC(=O)c2cn(-c3ccc(C)cc3)c(=O)c3ccccc23)cc1 was read as FLuc modulator 4%.
For CSc1c(-c2ccccn2)c(N)nn1C(=O)C1CCC1 the results were FLuc modulator inconclusive, ELG1 genotox -3%, ELG1 repair inh -10%, Rab9 promoter act -8% and NPC1 promoter act 7%.
Screening Cc1ccc2nc(-c3ccccc3)cc(C(=O)N3CCN(c4ccccc4O)CC3)c2c1 returned FLuc modulator 13µM*, ELG1 genotox -28%, ELG1 repair inh inconclusive, Rab9 promoter act 4% and NPC1 promoter act 14%.
Screening COc1ccc(Nc2nc3ccccc3n3c(N)nnc23)cc1 returned FLuc modulator 9.5µM* and SMN2 splice enh 16%.
Screening O=C(c1ccc2nsnc2c1)N1CCN(c2ccc([N+](=O)[O-])cc2)CC1 returned FLuc modulator 1%, ELG1 genotox -6%, ELG1 repair inh 16µM*, Rab9 promoter act -3% and NPC1 promoter act -1%.
`O=C(Nc1cccc(Cl)c1)C1CCN(S(=O)(=O)Cc2ccccc2)CC1` gave FLuc modulator -3%.
Screening N/C(=N\OC(=O)c1ccc(Cl)cc1)c1ccn[nH]1 returned FLuc modulator 3µM*, ELG1 genotox 2.6µM*, ELG1 repair inh inconclusive, Rab9 promoter act 1.6µM* and NPC1 promoter act 1.3µM*.
O=C(NC1=NCCS1)c1ccc(Cl)cc1 was read as FLuc modulator 11µM*, ELG1 genotox 10µM*, ELG1 repair inh inconclusive, Rab9 promoter act 2µM* and NPC1 promoter act 1.6µM*.
`Cc1ccc(N=C/C(C(=O)C(F)(F)F)=C(\O)c2ccco2)cc1Cl` gave FLuc modulator 9.5µM*, ELG1 genotox inconclusive, ELG1 repair inh inconclusive, Rab9 promoter act 0% and NPC1 promoter act 2%.
Screening Cc1ccc(SCC(=O)N2CCc3ccccc32)cc1 returned FLuc modulator 9.5µM*, ELG1 genotox inconclusive, ELG1 repair inh inconclusive, Rab9 promoter act inconclusive, NPC1 promoter act 19% and SMN2 splice enh inconclusive.
`CCCCc1ccc(NC(=S)N2CCN(C(=O)OCC)CC2)cc1` gave FLuc modulator 3%, ELG1 genotox 1%, ELG1 repair inh -7%, Rab9 promoter act 3% and NPC1 promoter act 1%.
`CCCOc1ccc(-c2nn(-c3ccccc3)cc2C2NC(=O)NC(C)=C2C(=O)OC)cc1C` (centres undefined) gave FLuc modulator inconclusive and SMN2 splice enh 0%.

Source: PubChem BioAssay
